RmlCD inh mix: RmlC/RmlD inhibition, mixture screen; RmlC/RmlD coupled enzyme inhibition, 384-well mixture HTS; AID 1532; 0.39% of 110,000 active; inhibition, % at 5.5 µM; in the data active means inhibition above about 30%, passing the limit was not always enough
RT RNaseH block: blocks HIV-1 RNase H cleavage of RNA/DNA duplex; P04585; RT-RNase H RNA/DNA duplex cleavage, fluorescence; inhibition, % at 10 µM; 1.9% of 65,000 active; AID 565; in the data active means inhibition above about 50%
Starred values were filed as active, the others as inactive. The full list was thinned out, with hits kept by preference.

For COC(=O)c1cccc(C23CC4(C2)[C@H](CN(Cc2ccc(C(F)(F)F)cc2)[C@@H]4c2ccccc2)C3c2ccc(C(F)(F)F)cc2)c1 (some centres not stated) the results were RmlCD inh mix -11.
`CCc1ccccc1NC(=O)CN1C(=O)C2CCCN2c2ncc(Cl)cc21` (configuration not stated) gave RmlCD inh mix 5 and RT RNaseH block -3.
Nc1nc(SCc2ccccc2Cl)ns1 was read as RmlCD inh mix -26.
CCOc1ccccc1NC(=O)c1c(NC(=O)CNCc2ccco2)sc2c1CCC2 was read as RT RNaseH block 72*.
`CN(C)c1ccc(NC(=O)CCCc2ccccc2)cc1` gave RmlCD inh mix 10 and RT RNaseH block 12.
O=C(C1=C[C@H](c2csc3ccccc23)C[C@H](OCCCCO)O1)N1CCN(Cc2ccc3c(c2)OCO3)CC1 was read as RmlCD inh mix -2.
For COc1ccc(Cc2nn3c(-c4cc(OC)c(OC)c(OC)c4)nnc3s2)cc1 the results were RmlCD inh mix -49 and RT RNaseH block 54*.
`Cc1ccc2c(c1)N(C(=O)c1ccco1)C(C)(C)c1ssc(=S)c1-2` gave RmlCD inh mix -10.
For CCCc1nc(C(C)(C)O)c(C(=O)O)n1Cc1ccc(-c2ccccc2-c2nn[nH]n2)cc1 the results were RmlCD inh mix -16.
`CCc1nnc(NC(=O)Cn2c(=O)oc3ccccc32)s1` gave RmlCD inh mix 8.
`Cc1cc(C(=O)CSc2nnnn2-c2ccc(Cl)cc2)c(C)n1CC1CCCO1` (configuration not stated) gave RmlCD inh mix 15 and RT RNaseH block 63*.
`C1CCC(C23CC4CC(CC(C4)C2)C3)NC1` (configuration not stated) gave RmlCD inh mix -17.
C#CCNC(=O)C1=C[C@H](C)C[C@H](OCc2ccc(CO)cc2)O1 was read as RmlCD inh mix -13.
COC(=O)C[C@H]1c2cc(F)ccc2S(=O)(=O)N1Cc1ccccc1 was read as RmlCD inh mix -23.
Screening Cc1ccccc1NS(=O)(=O)c1cc(S(C)(=O)=O)ccc1Cl returned RmlCD inh mix -10 and RT RNaseH block 0.
For Cc1nc(N2CCCCC2)c2sc(=S)n(C)c2n1 the results were RmlCD inh mix 6 and RT RNaseH block -11.
For COC(=O)c1sc(=S)sc1C(=O)OC the results were RmlCD inh mix -1 and RT RNaseH block 52*.
`COc1nc(-c2ccc(Cl)cc2)ccc1-c1noc(-c2ccco2)n1` gave RmlCD inh mix -9 and RT RNaseH block 50*.
Screening COc1ccc(S(=O)(=O)c2c(N)n(Cc3ccco3)c3nc4ccccc4nc23)cc1 returned RT RNaseH block 47.
`COc1ccc(S(=O)(=O)N2CCN(c3nc4ccccc4nc3-n3nc(C)cc3C)CC2)cc1` gave RmlCD inh mix -5 and RT RNaseH block 6.
CN1C(=O)N(C)C(=O)C2(Sc3ccccc3C2=O)C1=O was read as RmlCD inh mix active and RT RNaseH block -6.
COc1ccc(C2C(C#N)=C(N)SC(N)=C2C#N)cc1OC was read as RmlCD inh mix 10 and RT RNaseH block 30.
Cc1cccn2c(=O)c(C=Nc3ccccc3)c(NCCO)nc12 was read as RmlCD inh mix 37* and RT RNaseH block -29.
Cc1oc2c(O)c(O)ccc2c(=O)c1-c1ccccc1 was read as RmlCD inh mix 3 and RT RNaseH block 70*.
`COc1ccc(C(=O)Nc2sc3c(c2C(=O)NCc2ccco2)CCCC3)cc1OC` gave RmlCD inh mix 146*.
CC(=O)n1nc(-c2ccccc2)nc1NCc1ccc(F)cc1 was read as RmlCD inh mix -3 and RT RNaseH block -9.
O=C(N/N=C/c1ccc2cccc(OCc3ccccc3)c2n1)c1ccc(Br)cc1 was read as RmlCD inh mix -317.
Screening CC(C)(C)c1ccc(C(=O)N2CCC(=O)N(C(CO)Cc3ccccc3)CC2)cc1 (configuration not stated) returned RmlCD inh mix 9.
`Cc1cccc(CNc2ccc(C(CC(N)=O)NC(=O)c3cccc(Br)c3)cc2[N+](=O)[O-])c1` (configuration not stated) gave RmlCD inh mix -11.
`COC(=O)c1ccc(CSc2nc3ccc(C)cc3[nH]2)o1` gave RmlCD inh mix -8.
For Cc1cc(C)nc(SCc2nc3nc(C)cc(C)n3c2Br)n1 the results were RmlCD inh mix 13.
COC(=O)c1ccc(CSc2ncnc3c2sc2nc(N4CCOCC4)c4c(c23)CCCC4)o1 was read as RmlCD inh mix -43 and RT RNaseH block 83*.
Cc1ccc(S(=O)(=O)NCCOC(=O)Nc2sc(=S)n(C)c2C)cc1 was read as RmlCD inh mix -12 and RT RNaseH block 50*.

Screening results from PubChem BioAssay.
